The values below come from PubChem BioAssay (NCI).

About 83,000 compounds went through this panel and 20% of them were active in at least one assay; those are over-represented in the sample as a whole.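 Percent growth is the endpoint: 0 to 100 indicates growth inhibition (40 means 60% inhibition), 0 means no net growth, and negative values indicate cell death.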 Values without a mark were called inactive. The source made the active and inactive calls. Rule for the calls: active = growth percent below 10; inactive = the rest.

Assay in all cases: NCI-60 one-dose screen, 48 h (100 = growth as untreated, 0 = no growth, -100 = all killed)
One assay has as its system SK-MEL-2 melanoma. To be noted: 10 µM unless noted.
In the next assay the test system is EKVX NSCLC. To be noted: 10 µM unless noted.
Another assay has as its system SN12C renal. Conditions: 10 µM unless noted.
The test system of a further assay is UO-31 renal. To be noted: 10 µM unless noted.
The test system of another assay is ACHN renal. To be noted: 10 µM unless noted.
A further assay relates to CAKI-1 renal. Conditions: 10 µM.
Another assay relates to A498 renal. Conditions: 10 µM unless noted.
A further assay has as its system CCRF-CEM leukemia. Conditions: 10 µM unless noted.
For the next assay, the system named is MOLT-4 leukemia. To be noted: 10 µM unless noted.
A further assay deals with SR leukemia. Conditions: 10 µM unless noted.
For another assay, the system named is RPMI-8226 leukemia. To be noted: 10 µM unless noted.
A further assay relates to OVCAR-8 ovarian. Conditions: 10 µM unless noted.
Another assay relates to OVCAR-5 ovarian. To be noted: 10 µM unless noted.
In the next assay the test system is OVCAR-4 ovarian. Conditions: 10 µM unless noted.
Another assay relates to SK-OV-3 ovarian. Conditions: 10 µM unless noted.
The next assay concerns IGROV1 ovarian. Conditions: 10 µM unless noted.
The next assay concerns OVCAR-3 ovarian. Conditions: 10 µM unless noted.
Another assay concerns HS 578T breast. To be noted: 10 µM unless noted.
The subject of the next assay is NCI/ADR-RES ovarian. To be noted: 10 µM unless noted.

`CCOC(=O)CSc1nnc(-c2cc3c([nH]c4ccccc43)c(-c3cccc(O)c3)n2)n1-c1ccc(C)cc1`: the growth is 37.7% in the assay on SK-MEL-2 melanoma; 78.8% in the assay with EKVX NSCLC; 58.1% in the assay with SN12C renal; 72.6% in the assay with UO-31 renal; 50.4% with ACHN renal; 92.1% with CAKI-1 renal. Besides, the growth with A498 renal was 96.8%; with CCRF-CEM leukemia, 46.4%; in the assay with MOLT-4 leukemia, 17.4%; in the assay on SR leukemia it was 13.7%; in the assay on RPMI-8226 leukemia it was 76.1%; with OVCAR-8 ovarian, 16.7%. Besides, the growth was 96.4% with OVCAR-5 ovarian; 72.6% in the assay on OVCAR-4 ovarian; 105% in the assay with SK-OV-3 ovarian; 28.3% in the assay with IGROV1 ovarian; 31.1% in the assay on OVCAR-3 ovarian; 58.7% in the assay with HS 578T breast. Further, the growth in the assay on NCI/ADR-RES ovarian was 89.9%.
As for `COc1ccc(-c2nn(-c3ccc(NC(=O)c4cc(C(F)(F)F)cc(C(F)(F)F)c4)cc3)cc2-c2ccncc2)cc1Cl`, the growth was 89.9% in the assay on SK-MEL-2 melanoma; 70.3% in the assay with EKVX NSCLC; 77.2% with SN12C renal; 44.6% in the assay with UO-31 renal; 61.9% in the assay on ACHN renal; 41.2% with CAKI-1 renal. Also, the growth was 45.8% in the assay with A498 renal; 59% with CCRF-CEM leukemia; 62.2% with MOLT-4 leukemia; 73.6% in the assay with SR leukemia; 10.7% in the assay with RPMI-8226 leukemia; 68.2% in the assay on OVCAR-8 ovarian. Further, the growth in the assay with OVCAR-5 ovarian was 64%; with OVCAR-4 ovarian, 90.5%; with SK-OV-3 ovarian, 78.4%; in the assay on IGROV1 ovarian, 74.7%; in the assay with OVCAR-3 ovarian it was 60.1%; in the assay with NCI/ADR-RES ovarian, 63.5%.
As for `O=S(=O)(CCN1CCOCC1)Nc1cc(-c2ccc3ncnc(Nc4ccc(F)c(Cl)c4)c3c2)cnc1Cl`, the growth is 2.26% (active) with SK-MEL-2 melanoma; 7.72% (active) in the assay with EKVX NSCLC; 18% with SN12C renal; -8.69% (active) in the assay on UO-31 renal; 9.87% (active) in the assay on ACHN renal; 17% in the assay with CAKI-1 renal. The growth was -40% (active) with A498 renal; 14.5% in the assay with CCRF-CEM leukemia; -8.59% (active) in the assay on MOLT-4 leukemia; 18.8% in the assay with SR leukemia; 9.83% (active) in the assay on RPMI-8226 leukemia; 16.1% in the assay on OVCAR-8 ovarian. Further, the growth in the assay on OVCAR-5 ovarian was 12.1%; in the assay on OVCAR-4 ovarian it was 11.5%; in the assay with SK-OV-3 ovarian it was -25.4% (active); with IGROV1 ovarian it was -24.1% (active); in the assay on OVCAR-3 ovarian it was -8.19% (active); in the assay on HS 578T breast it was -18.3% (active). Moreover, in the assay on NCI/ADR-RES ovarian, the growth is 48.6%.
For the compound `O=[N+]([O-])c1cccc(C(c2ccccc2)c2ccccc2)c1`, the growth in the assay with SK-MEL-2 melanoma is 97.8%; in the assay on EKVX NSCLC, 79.1%; in the assay with SN12C renal it was 98%; with UO-31 renal it was 75.7%; in the assay on ACHN renal, 85.9%; in the assay on CAKI-1 renal it was 56.8%. In addition, the growth is 91% in the assay on A498 renal; 87.2% in the assay with CCRF-CEM leukemia; 83.3% in the assay with MOLT-4 leukemia; 78.3% in the assay on SR leukemia; 82.9% in the assay on RPMI-8226 leukemia; 98% with OVCAR-8 ovarian. In addition, the growth in the assay on OVCAR-5 ovarian is 85.6%; in the assay with OVCAR-4 ovarian, 98.2%; in the assay on SK-OV-3 ovarian, 95.6%; with IGROV1 ovarian it was 84.5%; with OVCAR-3 ovarian it was 98.3%; with NCI/ADR-RES ovarian it was 95.8%.
Take `Nc1ncnc2c1ccn2-c1cccc(NC(=O)c2cccc(C(F)(F)F)c2)c1`: the growth is 80.6% with SK-MEL-2 melanoma; 66.6% with EKVX NSCLC; 88.4% with SN12C renal; 86.4% with UO-31 renal; 64.1% in the assay with ACHN renal; 69.7% in the assay on CAKI-1 renal. Further, the growth in the assay on A498 renal is 82.9%; with CCRF-CEM leukemia, 51.3%; in the assay with MOLT-4 leukemia it was 52.3%; in the assay with SR leukemia it was 54.6%; in the assay with RPMI-8226 leukemia, 52.9%; in the assay with OVCAR-8 ovarian, 78%. Further, the growth was 81.4% with OVCAR-5 ovarian; 68.7% in the assay on OVCAR-4 ovarian; 93.3% in the assay on SK-OV-3 ovarian; 87.5% in the assay on IGROV1 ovarian; 80% in the assay with OVCAR-3 ovarian; 78.4% in the assay on NCI/ADR-RES ovarian.
Take `O=C(Nc1ccc(-n2ccc3c(NC(=O)c4ccccc4)ncnc32)cc1)c1ccc(Cl)c(C(F)(F)F)c1`: the growth with SK-MEL-2 melanoma was 34.7%; in the assay on EKVX NSCLC, 47.7%; in the assay on SN12C renal, 22%; in the assay on UO-31 renal, 32.7%; with ACHN renal, 27.6%; in the assay on CAKI-1 renal it was 34.8%. Moreover, the growth was 80.1% with A498 renal; 7.36% (active) in the assay with CCRF-CEM leukemia; 4.17% (active) in the assay on MOLT-4 leukemia; -19.6% (active) in the assay on SR leukemia; 6.7% (active) with RPMI-8226 leukemia; 3.65% (active) with OVCAR-8 ovarian. The growth in the assay with OVCAR-5 ovarian is 52%; in the assay with OVCAR-4 ovarian, 17.1%; in the assay with SK-OV-3 ovarian it was 65.6%; in the assay with IGROV1 ovarian, 15.3%; in the assay on OVCAR-3 ovarian, -3.5% (active); in the assay on NCI/ADR-RES ovarian it was 29.9%.
In the case of `Cc1cc(NC(=O)c2cccc(C(F)(F)F)c2)ccc1-n1ccc2c(NC(=O)c3ccccc3)nccc21`, the growth in the assay with SK-MEL-2 melanoma is 101%; in the assay with EKVX NSCLC, 94.1%; with SN12C renal, 94%; in the assay with UO-31 renal, 78.5%; with ACHN renal, 106%; in the assay on CAKI-1 renal, 93.1%. Moreover, the growth in the assay with A498 renal was 112%; with CCRF-CEM leukemia, 88.3%; with MOLT-4 leukemia it was 87.8%; in the assay with SR leukemia, 96.3%; in the assay on RPMI-8226 leukemia, 73.3%; in the assay on OVCAR-8 ovarian it was 98.2%. Further, the growth with OVCAR-5 ovarian is 98.3%; in the assay on OVCAR-4 ovarian, 96.7%; in the assay on SK-OV-3 ovarian, 108%; with IGROV1 ovarian it was 92.7%; with OVCAR-3 ovarian it was 95.7%; in the assay with NCI/ADR-RES ovarian it was 102%.
